# Marburg entry inh: Marburg virus entry inhibition; Marburg virus pseudotyped entry inhibition, cell reporter; Potency, µM (doses to about 37.8 µM), without a hit: top-dose activity change, negative = inhibition, hits mostly inhibitors; 300,000 tested, 1.8% active; calls by dose curve; tested in HEK293 cells; note: potency is the fitted concentration of half-maximal effect; % is set by controls: 0 for no effect and ±100 for the full control effect
# LASV entry inh: inhibitors of Lassa virus binding or cell entry | Lassa virus pseudotype entry inhibition, cell reporter | Potency, µM (series often up to 37.9 µM), without a hit: top-dose activity change, negative = inhibition, most hits filed as inhibitors | 300,000 tested, 1.2% active | AID 540256; calls by dose curve; tested in HEK293 cells; note: potency is the fitted concentration of half-maximal effect; % is set by controls: 0 for no effect and ±100 for the full control effect; nearly all actives have a fitted effect of over 50% in size
# VACV Venus inh: inhibitors of vaccinia virus (Venus reporter) | Vaccinia virus Venus reporter expression, fluorescence | Potency, µM (titrated, usually from 36.5 µM), without a hit: top-dose activity change, negative = inhibition, hits mostly inhibitors | 330,000 tested, 0.46% active; calls by dose curve; tested in A549 cells; note: potency is the fitted concentration of half-maximal effect; % is set by controls: 0 for no effect and ±100 for the full control effect; nearly all actives have a fitted effect of over 30% in size
# Shiga toxin inh: blocks Shiga toxin action in Vero cells | Vero cells, Shiga toxin protein synthesis inhibition reporter | inhibition, % at 38.7 µM | 290,000 tested, 9.2% active; in the data active = inhibition mostly above about 28%, no sharp cut-off; inactive = mostly below about 43%; note: 0% is about no effect
# CHX counter: affects cycloheximide protein synthesis inhibition readout, counter-screen; cell reporter, cycloheximide protein synthesis inhibition counterscreen; max response, %; 300,000 tested, 12% active; AID 2314; in the data active = max response mostly above about 13%, no sharp cut-off; inactive = mostly below about 14%; note: read at 38.3 µM for the half of the compounds with a filed dose; 0% is about no effect
# Vaccinia mCherry: vaccinia inhibition (mCherry reporter) | 310,000 tested, 0.63% active | AID 720579 | Potency, µM (top dose mostly 36.5 µM), for the others: at the top dose activity change, negative = inhibition, hits mostly inhibitors | Vaccinia virus mCherry reporter infection, fluorescence; calls by dose curve; tested in A549 cells; note: potency is the fitted concentration of half-maximal effect; % is set by controls: 0 for no effect and ±100 for the full control effect; nearly all actives have a fitted effect of over 35% in size
# * hit, by the source's call; i = inactive; ? = inconclusive; / = not tested or not shown; [ ] = dose if it differs, or a comment. The sample as a whole holds a higher share of hits than the screen did.
SMILES,Marburg entry inh,LASV entry inh,VACV Venus inh,Shiga toxin inh,CHX counter,Vaccinia mCherry
Cc1ccc(NC(=O)Nc2cccnc2)cc1NC(=O)Nc1cccnc1,/,/,?,64,24*,-25%
O=C(c1ccc(-c2nc3ccccc3s2)s1)N1CCOCC1,?,3.5µM*,-13%,-4,-2,i
CCN(CC)c1ccc(NC(=O)Cn2nc(C)n3cccc3c2=O)c(C)c1,?,-4%[46.1 µM],-13%,/,/,-12%
O=C(CCC(=O)Nc1ccccc1)NNC(=O)c1cccs1,5%,14%,-7%,-12,10,i
CN(Cc1ccon1)C(=O)CCc1nnc(Cc2ccc(-c3ccccc3)cc2)o1,-8%[46.1 µM],?,-4%,37*,24*,i
O=C(Nc1ccc(Cl)cc1)c1ccc2c(=O)n3c(nc2c1)CCCCC3,/,/,-24%,41*,54*,-18%
O=C(NC(Cc1ccccc1)c1nc2ccccc2[nH]1)c1cccc([N+](=O)[O-])c1 (stereo unspecified),?,?,-2%,8,9,-27%
Nc1ncnc(Nc2ccc(F)cc2)n1,17%,?,-13%,31,10,i
CC(OC(=O)c1ccccc1C(=O)O)c1ccccc1 (stereo unspecified),5%,-5%,-5%,/,/,i
CCSc1nnc2nc3[nH]c4c(C)cccc4c3nn12,?,4%[46.1 µM],?,62*,40*,-29%
Cc1ccc2[nH]c3c(=O)n(CC(=O)N(C)Cc4ccccc4)ncc3c2c1,/,-3%[46.1 µM],-11%,/,/,-17%
C/C(=N\NC(=O)OC(C)(C)C)c1ccccc1Br,5%[46.1 µM],19%,-15%,63*,59*,0%
C=C(C)CN1C(=O)C2(OCCO2)c2ccccc21,-12%[46.1 µM],9%[46.1 µM],-12%,-4,-3,i
COc1ccccc1C(=O)N1CCOc2ccc(CN3CCN(Cc4ccccn4)CC3)cc2C1,/,/,3%,/,/,-11%
O=c1cccc(-c2cccc3ccccc23)o1,/,/,-15%,/,/,?
CCCCN(C)CCCNC(=O)c1cn(CC)c2ccc(S(=O)(=O)N3CCc4ccccc4C3)cc2c1=O,5.6µM*,-13%,-11%,-2,-4,-10%
COc1ccc(NC(=O)c2cnc(SC)nc2)cc1,/,/,/,41,32*,/
O=C(CSc1ccccc1)Nc1ccc(N2CCOCC2)c(F)c1,/,/,/,120*,57*,/
O=C1c2ccccc2C(=O)N1CCOc1ccccc1,?,?,-16%,/,/,/
CCn1c(C)c(/C=N/Nc2nc3ccccc3s2)c2ccccc21,?,?,/,105*,61*,/
Cc1cc(C)cc(C(O)c2ncc(-c3ccccc3F)[nH]2)c1 (stereo unspecified),/,/,-19%,/,/,?
COC(=O)c1cc(CNC(=O)c2ccncc2)cc(NC(=O)c2ccccc2Cl)c1,/,/,-9%,/,/,-6%
CS(=O)(=O)Nc1nnc(SCC(=O)N(c2ccccc2)c2ccccc2)s1,?,-1%,-7%,-21,1,-10%
COc1ccc(NC(=O)/C(C#N)=C/c2ccc(Br)o2)cc1,?,?,/,52*,22*,/
CCOc1ccc2nc(N[C@@](NC(C)=O)(C(=O)OC)C(F)(F)F)sc2c1,-6%,/,/,/,/,/
SMILES,Marburg entry inh,LASV entry inh,VACV Venus inh,Shiga toxin inh,CHX counter,Vaccinia mCherry
O=C(Nc1ncc(Cl)cn1)c1cccs1,20%,8%,-9%,59*,45*,/
O=C(CCc1nnc(COc2ccccc2)o1)NCc1ccccc1,2%[46.1 µM],29%[46.1 µM],-10%,24,11,i
Cc1nn(-c2ccccc2)c(N2CCCC2)c1/C=N/NC(=O)c1ccccc1O,?,?,-16%,44,12,-14%
Cc1cc(C2=NNC(=NC3CC3)SC2)c(C)n1-c1ccccc1,/,/,-19%,-6,-1,-5%
CCCS(=O)(=O)NC(=O)C1(C)CCN1C(=O)Cc1ccc(Cl)cc1Cl (stereo unspecified),/,/,8%,/,/,16%
O=C(NCC(=O)N1CCCCC1)c1ccc2ccccc2c1,/,/,/,34,34*,/
CCN1C(=O)/C(=C/c2nc3ccccc3c(=O)[nH]2)c2ccccc21,?,3%,1%,-3,26*,i
Nc1nc(Br)c2c(F)cccc2c1-c1ccccc1,5%,7%,-20%,-15,7,?
CC(C)(C)NC(=O)C1CC(=O)N(CCc2ccc(F)cc2)C1 (stereo unspecified),-4%,-3%,-6%,1,-1,i
Cn1cnc([N+](=O)[O-])c1Sc1nc2ccccc2[nH]1,-16%,?,-24%,-5,0,?
O=C(NC(=S)Nc1ccccc1Br)c1cccnc1,/,/,/,/,10,/
CCN1CCN(Cc2ccc(NC(=O)c3cc(NC(=O)c4nccnc4N)cc(OC)c3)cc2C(F)(F)F)CC1,/,/,-16%,15,9,-1%
Cc1cc(C(=O)Nc2cccc(-c3nc(CNC(=O)c4ccc[n+]([O-])c4)c(C)o3)c2)c(C)o1,/,/,4%,/,/,-4%
O=c1[nH]c(-c2ccccn2)nc2sc(-c3ccccc3)cc12,?,2.2µM*,?,118*,49*,4.5µM*
Cn1cnnc1SCC(=O)Nc1ccc2ccccc2c1,-3%,0%,-3%,/,/,i
COc1cccc(NC(=O)Nc2ccncc2)c1,-16%,14%,/,23,17*,/
COc1cc(-c2nc(-c3ccc(C)nc3OC)no2)cc(OC)c1OC,0%,/,/,-14,-2,/
CC1CC(C)CN(C(=O)COC(=O)c2cc3ccccc3cc2O)C1 (stereo unspecified),1%,20%,-16%,26,11,/
O=C(Cc1ccccc1[N+](=O)[O-])NCc1ccc(Cl)cc1Cl,?,?,-16%,87*,44*,-18%
CSc1ccccc1OCc1cc(C(=O)NCc2cnc(C)cn2)no1,20%,-1%,-17%,-5,7,-2%
NC(=O)c1ccccc1OCC(=O)N1CCCc2ccccc21,?,-5%[46.1 µM],-2%,74*,26*,-1%
Cc1noc(/C=C/Nc2ccc(F)cc2F)c1[N+](=O)[O-],?,?,-19%,141*,53*,-18%
CCC(C)(C)n1nnnc1C(c1ccccc1OC)N1CCN(C(=O)c2ccco2)CC1 (stereo unspecified),2%[46.1 µM],-1%,-18%,41,11*,i
COC(=O)c1ccccc1NC(=O)CSc1nccn1C,4%,3%,3%,-14,14,-9%

# Bioassay records (PubChem)
